Measurements taken from PubChem BioAssay AID488969 (Vanderbilt High Throughput Screening Facility, 2010).
Whole data set: some 110,000 compounds, median “z-score” near -0.1, cut for the highest 2% near 2. What follows is part of a selection rich in the highest values, with near analogues and random picks from the rest. The source made the active and inactive calls.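 The calls were made as follows: active = z-score in the third read window above 3 or below -3; inactive = the rest.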

biological target: Metabotropic glutamate receptor 8 (Rattus norvegicus) (UniProt P70579); assay: rat mGluR8 modulators via GIRK flux, primary screen, cell-based, thallium flux, HTS (AID 488969); settings: HEK293 rat mGluR8, GIRK (G protein-gated inwardly rectifying potassium channel) thallium flux, FluoZin2; at 10 µM; stronger effect = higher value; submaximal glutamate (EC20) added with thallium
Sequence (P70579 whole entry, looked up): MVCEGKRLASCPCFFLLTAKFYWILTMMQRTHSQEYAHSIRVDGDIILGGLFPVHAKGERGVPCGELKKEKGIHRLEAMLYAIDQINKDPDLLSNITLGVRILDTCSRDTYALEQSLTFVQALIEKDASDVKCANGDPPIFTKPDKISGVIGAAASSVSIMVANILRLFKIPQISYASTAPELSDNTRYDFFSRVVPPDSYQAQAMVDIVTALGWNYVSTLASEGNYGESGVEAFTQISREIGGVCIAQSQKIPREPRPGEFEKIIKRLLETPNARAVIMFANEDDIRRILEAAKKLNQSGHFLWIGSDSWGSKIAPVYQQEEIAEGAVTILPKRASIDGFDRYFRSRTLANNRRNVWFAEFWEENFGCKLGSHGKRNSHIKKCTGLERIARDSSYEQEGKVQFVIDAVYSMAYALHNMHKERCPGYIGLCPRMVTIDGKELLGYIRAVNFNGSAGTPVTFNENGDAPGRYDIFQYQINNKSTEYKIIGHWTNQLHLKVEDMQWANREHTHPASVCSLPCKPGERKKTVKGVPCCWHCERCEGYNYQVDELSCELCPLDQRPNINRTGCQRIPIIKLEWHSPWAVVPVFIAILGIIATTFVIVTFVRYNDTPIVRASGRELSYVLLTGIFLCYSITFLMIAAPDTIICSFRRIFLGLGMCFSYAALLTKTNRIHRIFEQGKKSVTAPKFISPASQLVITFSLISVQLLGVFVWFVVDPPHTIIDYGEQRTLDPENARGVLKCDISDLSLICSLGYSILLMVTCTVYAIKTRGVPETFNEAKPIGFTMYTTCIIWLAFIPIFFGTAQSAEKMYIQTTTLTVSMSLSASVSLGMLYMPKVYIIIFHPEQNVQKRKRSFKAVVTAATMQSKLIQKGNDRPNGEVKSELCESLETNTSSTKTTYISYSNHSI

Row | Compound | z-score
1 | Cc1cccc(N2CCN(C(=O)c3ccc(Cl)c(S(=O)(=O)N4CCc5ccccc5C4)c3)CC2)c1C | 3.61 (active)
2 | COc1cc2cc(C(N)=O)c(N)nc2cc1OC | -0.0702
3 | Brc1ccc(-c2csc(-c3ccncc3)n2)cc1 | 0.161
4 | O=C1NC(=Nc2cccc(Cl)c2)SC1Cc1cccc(Cl)c1Cl (stereo unspecified) | -0.324
5 | Cc1ccc(-c2n[nH]c(=S)n2/N=C/c2ccc(C)o2)cc1 | -1.27
6 | Cc1scc(-c2n[nH]c(=S)n2Cc2ccccc2)c1C | 0.854
7 | O=C(NC(=S)N1CCN(c2ccc(Cl)cc2[N+](=O)[O-])CC1)c1ccco1 | 2.99
8 | CC1=NN(C(=O)Cc2ccc(C)cc2)C(O)(c2cccnc2)C1 (stereo unspecified) | 0.145
9 | Cc1ccc(S(=O)(=O)NCC(=O)N(CC(=O)NCc2ccco2)Cc2ccc3c(c2)OCO3)cc1 | -0.622
10 | CC1CCN(CCCCOc2ccccc2Br)CC1 | -0.0355
11 | Cc1cccc(-c2nc(CSCC(=O)N3CCN(c4ccccn4)CC3)c(C)o2)c1 | -1.37
12 | Cc1ccccc1N=C1NC(=O)CS1 | 0.516
13 | CC(NC(=O)C1CCCCC1)C(=O)NC1=NCCS1 (stereo unspecified) | 0.00509
14 | Cc1nc2oc3ccccc3c(=O)c2c(=O)n1Cc1ccccc1 | 1.14
15 | COCC(C)n1c(SCC(=O)NNC(=O)c2ccccc2)nc2ccccc2c1=O (stereo unspecified) | -0.346
16 | O=C(c1ccccc1)c1ccc(OCCCN2CCCCC2)cc1 | 1.54
17 | Cc1cc(C)cc(NC(=S)N=Nc2c(O)n(C)c3ccc(S(=O)(=O)N4CCOCC4)cc23)c1 | 0.616
18 | COC(=O)c1sccc1NC(=O)CSc1cccc(Cl)c1Cl | -0.0544
19 | Cc1ccccc1NS(=O)(=O)c1ccc(OCCNS(C)(=O)=O)cc1 | -0.0428

Row | Compound | z-score
20 | O=C(Nc1ccc2c(c1)oc1ccccc12)c1ccc2c(c1)OCO2 | 0.81
21 | COc1ccccc1CC(=O)N1CCN(c2cccc(C(F)(F)F)c2)CC1 | 0.359
22 | CCC(C)n1c(=S)[nH]c2c(sc3ccc([N+](=O)[O-])cc32)c1=O (stereo unspecified) | 9.11 (active)
23 | O=C(CSc1n[nH]c(-c2ccc(S(=O)(=O)N3CCCCC3)cc2)n1)Nc1nccs1 | 0.951
24 | Oc1[nH]c2ccccc2c1N=Nc1nc2ccccc2s1 | 2.12
25 | CNC(=S)N/N=C(\C)c1ccc(Cl)s1 | 3.13 (active)
26 | CCC(=O)NC(=S)Nc1ccc(NC(=O)COc2ccccc2)cc1 | 0.0565
27 | CCn1cc(S(=O)(=O)CC(=O)Nc2cc(C)ccc2C)c2ccccc21 | 2.61
28 | CCNC(=S)NNC(=O)c1csc2c1CCCC2 | -0.209
29 | CCN(CC(=O)Nc1ccc(OC)c(OC)c1)S(=O)(=O)c1ccc(C)cc1 | 0.404
30 | COc1cccc(OC)c1OCCCCCc1c(C)n[nH]c1C | -0.231
31 | c1cnc(N2CCSCC2)nc1 | -0.316
32 | Cc1nc2cc(C(=O)OCC(=O)Nc3ccc(C#N)cc3)ccc2n1-c1ccccc1 | -0.0383
33 | CCCn1c(SCC(N)=O)nc2c(c1=O)C1(CCCC1)Cc1ccccc1-2 | -0.333
34 | C/C(=N\NC(=O)c1ccc(Cl)c(Cl)c1)c1cccc(NC(=O)C(C)C)c1 | 0.0284
35 | O=C(CNC1CCCCCC1)Nc1ccc(N2CCCC2)cc1 | 2.66
36 | COc1ccc(C2/C(=C(/O)c3ccccc3)C(=O)C(=O)N2CO)cc1 (stereo unspecified) | 0.305
37 | Cc1nc(Nc2ccc(F)cc2)[nH]c(=O)c1CCC(C)C | -0.00139
38 | Cc1cccc(CSc2ncc(CO)n2C)c1 | 0.12

Row | Compound | z-score
39 | O=C(Nc1ccc2c(c1)OCCO2)NC12CC3CC(CC(C3)C1)C2 | 2.32
40 | O=c1c(-c2nnc(SCc3ccc(Cl)cc3)o2)cccn1Cc1ccccc1 | 0.618
41 | CC(C)CCNC(=S)Nc1ccc(F)cc1 | 0.97
42 | COc1cccc(C2CC(c3ccc(Cl)cc3)n3nc(N)nc3N2)c1 (stereo unspecified) | 0.802
43 | COc1ccc(CCNC(=O)Cc2cc(OC)c(OC)cc2[N+](=O)[O-])cc1OC | -0.376
44 | O=C(COC(=O)Cn1cnc2ccccc2c1=O)Nc1ccc(Cl)c(C(F)(F)F)c1 | -0.01
45 | COC(=O)c1cc(=O)nc2sccn12 | -0.417
46 | C/C(=N\NC(=S)Nc1cccc(C)c1)c1cccc(N)c1 | 3.42 (active)
47 | COc1ccc(OCC(=O)NC(=S)Nc2ccc(S(=O)(=O)Nc3cc(OC)nc(OC)n3)cc2)cc1 | -0.254
48 | CN1CCN(CCNC(=O)c2cc3c(=O)n(C)c4ccccc4c3n2C)CC1 | 0.327
49 | COc1ccccc1OCC(=O)Nc1oc(-c2ccccc2)c(-c2ccccc2)c1C#N | 2.87
50 | CN1C2C=C3C(C#N)=C(N)C(C#N)(C#N)[C@@H](c4cccc(F)c4)[C@@H]3C1CC2 (stereo partly specified) | 1.32
51 | O=C(Nc1ccon1)c1cc(-c2ccccc2)nc2ccccc12 | -1.67
52 | S=c1nc[nH]c2c1[nH]c1ccccc12 | 0.0879
53 | O=C(C1CCCN(Cc2cccs2)C1)N1CCCCCC1 (stereo unspecified) | 3.36 (active)
54 | CC(=O)c1ccc(Sc2ccc(C(C)=O)cc2)cc1 | -0.316
55 | O=C(Nc1cccnc1)c1cc(-c2ccccc2)on1 | -0.466
56 | CCN(CC)S(=O)(=O)c1ccc(N=Nc2c(C)[nH]n(C(N)=S)c2=O)cc1 | 0.608
